Experimental data: PubChem BioAssay AID1159580 (chemical genetic matrix, 2015)
Several values for one entry are separate records, joined by “and”; a condition that tells them apart may be missing. Equal values may be shown once. Out of some 5,500 compounds screened, about 2,000 (36%) were called active. Roughly 18% stayed inconclusive and do not appear here. Rule as the data show it: active = normalized growth mostly below about 0.91 (no sharp cut-off); inconclusive = no clear call, values can overlap the other calls; inactive = mostly above about 0.92. The list shows a part of the results.

Assay: chemical genetic growth profiling, strain panel (AID 1159580);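 also: tested at 20 µM; growth read once vehicle control cultures reached saturation at 30 °C; 1 = growth at the plate median or of vehicle wells; lower values mean less growth of the strain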
Conditions: S. cerevisiae deletion strains, growth OD

Measured: normalized growth

CC(=O)OC(C)(C)[C@@H]1Cc2cc3ccc(=O)oc3cc2O1
inactive: locus YAL021C, strain ccr4, stronger effect = lower value 1.01 | locus YAL026C, strain drs2, stronger effect = lower value 0.984 | locus YAL030W, strain snc1, stronger effect = lower value 0.963 | locus YBL061C, strain skt5, stronger effect = lower value 0.969 | locus YBR009C, strain hhf1, stronger effect = lower value 0.909 | locus YBR021W, strain FUR4, stronger effect = lower value 0.99 | locus YBR023C, strain chs3, stronger effect = lower value 0.972 | locus YBR171W, strain sec66, stronger effect = lower value 0.968 | locus YBR229C, strain ROT2, stronger effect = lower value 1 | locus YBR231C, strain swc5, stronger effect = lower value 0.968 | locus YBR279W, strain paf1, stronger effect = lower value 0.975 | locus YCL011C, strain gbp2, stronger effect = lower value 0.954 | locus YCL016C, strain dcc1, stronger effect = lower value 0.977 | locus YCL029C, strain bik1, stronger effect = lower value 1.01 | locus YCL061C, strain MRC1, stronger effect = lower value 0.978 | locus YCL069W, strain vba3, stronger effect = lower value 0.963 | locus YCR088W, strain abp1, stronger effect = lower value 0.982 | locus YDL005C, strain med2, stronger effect = lower value 0.977 | locus YDL035C, strain GPR1, stronger effect = lower value 1.01 | locus YDL040C, strain nat1, stronger effect = lower value 0.968 | locus YDL074C, strain BRE1, stronger effect = lower value 1.03 | locus YDL101C, strain DUN1, stronger effect = lower value 0.999 | locus YDL185W, strain tfp1, stronger effect = lower value 1 | locus YDL192W, strain arf1, stronger effect = lower value 0.989 | locus YDR001C, strain nth1, stronger effect = lower value 0.965 | locus YDR069C, strain doa4, stronger effect = lower value 0.962 | locus YDR101C, strain arx1, stronger effect = lower value 1.01 | locus YDR137W, strain rgp1, stronger effect = lower value 0.992 | locus YDR150W, strain NUM1, stronger effect = lower value 1.01 | locus YDR159W, strain sac3, stronger effect = lower value 0.936 | locus YDR162C, strain NBP2, stronger effect = lower value 1 | locus YDR195W, strain ref2 0.959 | locus YDR297W, strain sur2, stronger effect = lower value 0.972 | locus YDR318W, strain mcm21, stronger effect = lower value 0.991 | locus YDR334W, strain swr1, stronger effect = lower value 0.972 | locus YDR335W, strain msn5, stronger effect = lower value 0.992 | locus YDR388W, stronger effect = lower value 1 | locus YDR392W, strain spt3, stronger effect = lower value 0.789 | locus YDR502C, strain sam2, stronger effect = lower value 1.01 | locus YEL003W, strain gim4, stronger effect = lower value 0.968 | locus YEL037C, strain rad23, stronger effect = lower value 0.965 | locus YEL061C, strain CIN8 (second series), stronger effect = lower value 0.97 | locus YEL061C, strain CIN8, stronger effect = lower value 1 | locus YER015W, strain faa2, stronger effect = lower value 0.989 | locus YER016W, strain bim1, stronger effect = lower value 0.982 | locus YER110C, stronger effect = lower value 0.995 | locus YER111C, strain swi4, stronger effect = lower value 0.974 | locus YER155C, strain BEM2 (second series), stronger effect = lower value 0.94 | locus YER155C, strain BEM2, stronger effect = lower value 0.999 | locus YER167W, strain BCK2, stronger effect = lower value 0.998 | locus YFR010W, strain ubp6, stronger effect = lower value 0.969 | locus YGL078C, strain dbp3, stronger effect = lower value 1.02 | locus YGL086W, strain mad1, stronger effect = lower value 1.01 | locus YGL167C, strain pmr1, stronger effect = lower value 0.949 | locus YGL173C, strain kem1, stronger effect = lower value 0.961 | locus YGL227W, strain vid30, stronger effect = lower value 0.966 | locus YGL240W, strain doc1, stronger effect = lower value 0.96 | locus YGL248W, strain PDE1, stronger effect = lower value 0.997 | locus YGL253W, strain hxk2, stronger effect = lower value 0.985 | locus YGR135W, strain pre9, stronger effect = lower value 0.989 | locus YGR229C, strain SMI1, stronger effect = lower value 1.04 | locus YGR252W, strain gcn5, stronger effect = lower value 0.916 | locus YHR013C, strain ard1, stronger effect = lower value 0.92 | locus YHR027C, strain rpn1, stronger effect = lower value 0.984 | locus YHR030C, strain SLT2, stronger effect = lower value 0.998 and 0.969 | locus YHR079C, strain IRE1 (second series), stronger effect = lower value 1 | locus YHR079C, strain IRE1, stronger effect = lower value 0.978 | locus YHR094C, strain hxt1, stronger effect = lower value 1.01 | locus YHR129C, strain ARP1, stronger effect = lower value 0.996 | locus YHR142W, strain chs7, stronger effect = lower value 0.993 | locus YHR200W, strain rpn10, stronger effect = lower value 0.989 | locus YIL066C, strain RNR3, stronger effect = lower value 1.01 | locus YIL073C, strain SPO22, stronger effect = lower value 1.04 | locus YIL125W, strain kgd1, stronger effect = lower value 1.02 | locus YIR030C, strain dcg1, stronger effect = lower value 0.997 | locus YJL092W, strain hpr5, stronger effect = lower value 0.986 | locus YJL095W, strain BCK1 (second series), stronger effect = lower value 0.983 | locus YJL095W, strain BCK1, stronger effect = lower value 1.01 and 1.05 | locus YJL115W, strain asf1, stronger effect = lower value 0.983 | locus YJL129C, strain trk1, stronger effect = lower value 0.981 | locus YJL134W, strain LCB3, stronger effect = lower value 1.01 | locus YJL154C, strain vps35, stronger effect = lower value 0.966 | locus YJL164C, strain tpk1, stronger effect = lower value 0.996 | locus YJL166W, strain qcr8, stronger effect = lower value 0.979 | locus YJL168C, strain set2, stronger effect = lower value 1 | locus YJL187C, strain SWE1 (second series), stronger effect = lower value 1 | locus YJL187C, strain SWE1, stronger effect = lower value 0.971 | locus YJR043C, strain POL32, stronger effect = lower value 0.991
